Earlier results on three compounds are cited in PubChem BioAssay AID977611.

SMILES strings stand for the structures. “And” between values parts separate entries of the source, which are not always exact repeats. Equal values may be shown once. The whole screen tested about 3,900 compounds, of which about 3,900 (100%) were called active. The limit is not given here; nearly all actives have Kd up to about 4200 µM. So high a share suggests a set chosen from earlier hits. Some of the results follow.

The nature of the series: PubChem AID 977611. The conditions noted are these: PDB protein-ligand complexes, literature Kd.
As for `O=P(O)(O)OC1C(OP(=O)(O)O)C(OP(=O)(O)O)C(OP(=O)(O)O)C(OP(=O)(O)O)C1OP(=O)(O)O` (stereo not drawn), the Kd was 180 nM (active).
On to `NC(=O)c1ccc[n+]([C@@H]2O[C@H](COP(=O)([O-])OP(=O)(O)OC[C@H]3O[C@@H](n4cnc5c(N)ncnc54)[C@H](O)[C@@H]3O)[C@@H](O)[C@H]2O)c1`, for which the Kd was 80 µM (active) and 63.7 µM (active).
As to `Nc1ncnc2c1ncn2[C@@H]1O[C@H](COP(=O)(O)OP(=O)(O)O)[C@H]2O[C@]3(O[C@H]21)C([N+](=O)[O-])=CC([N+](=O)[O-])=CC3[N+](=O)[O-]` (stereo partly drawn), the Kd is 2100 nM (active).
